14-3-3g Raf: modulators of 14-3-3 gamma protein binding, primary screen, biochemical, fluorescence polarization | 14-3-3 protein gamma (Homo sapiens), P61981 | 160,000 compounds, 0.19% hits | FP, 14-3-3gamma / TMR-pS259-Raf peptide binding | inhibition, % at 40 µM; in the data active = inhibition above about 30%;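 note: 0% = protein plus tracer without compound and 100% = blank with tracer alone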
Target sequence (P61981 whole entry, looked up): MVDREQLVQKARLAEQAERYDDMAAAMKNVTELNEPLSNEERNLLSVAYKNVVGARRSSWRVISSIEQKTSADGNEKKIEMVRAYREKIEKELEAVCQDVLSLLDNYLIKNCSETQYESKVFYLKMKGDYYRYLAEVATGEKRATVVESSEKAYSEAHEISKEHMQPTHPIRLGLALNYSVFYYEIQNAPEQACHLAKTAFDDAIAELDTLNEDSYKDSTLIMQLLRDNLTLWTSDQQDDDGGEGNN
* hit, by the source's call; + = active, no number. Many of the other results were omitted from the sample, so hits are more common in it than they were.

SMILES | 14-3-3g Raf
Cc1ccc(OCc2nc(-c3ccc(Br)cc3)no2)cc1C | -12
CC(C(=O)N1CCOCC1)N1C(=O)c2ccccc2C1=O (stereo unspecified) | -5
Cc1cc(NS(=O)(=O)c2ccc(NC(=O)c3ccc(Br)cc3)cc2)nc(C)n1 | -6
COC(=O)CCC1Nc2c3ccccc3nc(=S)n2C1=O (stereo unspecified) | -4
COc1ccc(C=Nc2ccc3nc(-c4ccccc4)[nH]c3c2)cc1OC | -11
CC(=O)OCCNc1ccc2noc3c2c1C(=O)c1ccccc1-3 | +
CCCSc1nnc2c(n1)OC(c1ccsc1)Nc1ccccc1-2 (stereo unspecified) | 64*
COc1cc2ccccc2cc1C(=O)Nc1ccccc1Oc1ccccc1 | -5
O=C1c2cccc3c(N4CCCCC4)ccc(c23)C(=O)N1c1ccccc1 | 4
CCCCn1c(-c2ccccc2)c(CC)n2c3c(=O)n(C)c(=O)n(C)c3nc12 | 8
O=C(NCC1CCCO1)c1cc(Sc2ccccc2Cl)nc2ccccc12 (stereo unspecified) | -4
O=C(O)CCCCCN1C(=O)c2cccc3c(N4CCCCC4)ccc(c23)C1=O | -42
Cc1ccccc1C(=O)Nc1ccccc1C(=O)Nc1ccccc1 | 35*
O=C1c2ccccc2-c2onc3ccc(NCCCn4ccnc4)c1c23 | 2
Cc1ccc(C)c(Nc2ccc([N+](=O)[O-])c3nonc23)c1 | 34*
CC1(C)C(N(O)C(=O)Nc2ccccc2)N(c2cccc(Cl)c2)C(=O)N1O (stereo unspecified) | -6
CC(NC(=O)C12CC3CC(CC(C3)C1)C2)C(=O)N1CCOCC1 (stereo unspecified) | 4
Cc1c(C)c2cc(Cl)c(O)c(CN3CCN(C)CC3)c2oc1=O | 1
CCc1ccc(NS(=O)(=O)c2ccc3[nH]cc(C(=O)NCc4ccccc4)c(=O)c3c2)cc1 | -15
CCOC(=O)c1cnc2c(OC)cccc2c1Nc1ccc(C)cc1 | -22
Cc1cc2ncn(S(=O)(=O)c3ccc(Cl)c(C)c3)c2cc1C | -3
Cc1cc(O)c(C=Nc2ccc(C(=O)O)cc2)c(C)c1Cl | 3
CCn1c(SCC(N)=O)nc2c(c1=O)C1(CCCCC1)Cc1ccccc1-2 | -8
CC(C)(C)CC(C)(C)NC(=O)CSc1nnc(-c2ccco2)n1-c1ccccc1 | -5
O=C1C2C3c4ccccc4C(c4ccccc43)C2C(=O)N1c1ccc(Cl)cc1[N+](=O)[O-] (stereo unspecified) | 1
SMILES | 14-3-3g Raf
COc1ccccc1NC(=O)c1cc2ccccc2c(C=Nc2ccc(Cl)cc2)c1O | 14
CC1(C)CC2=NN(C(=O)c3ccco3)C(c3ccccc3)C2CO1 (stereo unspecified) | -1
CCCCCn1c(N)c(C#N)c2nc3ccccc3nc21 | -7
CCOCCCNS(=O)(=O)c1ccc2c(c1)CCN2C(=O)C1CC1 | 2
CCN1/C(=C/c2ccc3cc(OC)ccc3[n+]2CC)Sc2ccc(Cl)cc21 | 12
O=C(COc1ccc(Br)cc1)Nc1cccnc1 | -11
CC(=O)c1ccc(NC(=O)c2ccc(-c3ccccc3[N+](=O)[O-])o2)cc1 | -10
Cc1ccc(NC(=O)N(C2CCCCC2)C(C)c2cccs2)cc1C (stereo unspecified) | 3
O=C(Nc1ccc2nn(-c3cccc(Cl)c3)nc2c1)c1cccc(I)c1 | -32
CC(=O)c1c2c3c(cccc3n(C)c1=O)C(=O)c1ccccc1-2 | 32*
CC(C)CCNC(=O)C1CCN(S(=O)(=O)N2CCCCC2)CC1 | -3
CC(C)Nc1cc2c(NC(C)C)onc2c2c1C(=O)c1ccccc1C2=O | 87*
COc1ccc(-c2nc3ccccc3c(C(=O)Nc3ccc(Br)cc3)c2C)cc1 | -41
C/C(O)=c1/c(=O)nc2cccc3c2=c1c1ccccc1c3=O | 35*
O=C1CC(c2cccc(Br)c2)n2ncnc2N1 (stereo unspecified) | -5
Cc1ccc2cc3cc(C(=O)NCCCN4CCN(C)CC4)oc3nc2c1 | 66*
O=[N+]([O-])c1ccc(-c2cn(-c3ccc(F)cc3)c(=S)[nH]2)cc1 | -4
CCCCSc1nnc2c(n1)OC(c1cccnc1)Nc1ccc(Br)cc1-2 (stereo unspecified) | -34
CCC(Sc1nnnn1-c1ccccc1)C(=O)Nc1ccccc1OC (stereo unspecified) | 0
CCCSc1nnc2c(n1)OC(c1ccsc1)Nc1ccc(Br)cc1-2 (stereo unspecified) | -65
CCc1ccc2nc(N3CCC(C(=O)NCCCN4CCCC(C)C4)CC3)sc2c1 (stereo unspecified) | -16
Cc1ccc(C)c(Nc2c([N+](=O)[O-])ccc3nonc23)c1 | -13
CNC(=O)c1ccc(CNS(=O)(=O)c2ccc(C)cc2)cc1 | 3
O=C1c2ccccc2C(=O)c2c(I)cccc21 | 3
CNC(=O)C(Sc1ccccc1)c1ccccc1 (stereo unspecified) | 125*
SMILES | 14-3-3g Raf
Cc1cc(N)c2ccccc2n1 | -2
CCC1(CC)NC(=S)N(c2ccc(C)cc2)N1 | -8
O=C(O)c1ccc2c3c(ncnc13)-c1ccccc1C2=O | 40*
O=C(CCC1Nc2c3ccccc3nc(=S)n2C1=O)N1CCC(O)(c2cccc(C(F)(F)F)c2)CC1 (stereo unspecified) | 0
O=C1c2ccccc2-c2onc3ccc(Nc4ccccc4)c1c23 | -232
COc1ccccc1NC(=O)c1ccc(SCC(=O)NC2CCCCC2)c([N+](=O)[O-])c1 | -15
O=C1C2C3C=CC(C2C(=O)N1c1ccc(O)cc1)C1C2C(=O)N(c4ccc(O)cc4)C(=O)C2C31 (stereo unspecified) | 64*
COc1ccc2cc3cc(C(=O)N4CCCC4)oc3nc2c1 | -3
O=C(NCCN1CCOCC1)c1cccn2c(=O)c3cc4ccccc4cc3nc12 | -10
Cc1cccc(C(=O)Nc2cccc(NC(=O)c3cccc(C)c3)c2)c1 | 45*
Cc1cc2nn(-c3ccc(Cl)cc3)nc2cc1NC(=O)c1ccc(C)c([N+](=O)[O-])c1 | 3
CC(=O)N1c2ccc(S(=O)(=O)CCC(=O)NCc3ccc(C)cc3)cc2CC1C (stereo unspecified) | 33*
CC1CCc2c(sc(N)c2C(=O)Nc2ccc(Br)cc2)C1 (stereo unspecified) | -52
O=C1c2cccc3c(N4CCCCC4)ccc(c23)C(=O)N1CCCO | -18
O=C(CSc1nccn1-c1cccc(Cl)c1)NC1CCCCC1 | -4
Cc1ccc(O)c(N=Cc2ccc(OCc3ccccc3)cc2)c1 | -19
COC(=O)C1=C(C)NC(C)=C(C(=O)OC)C1c1ccc(-c2ccc(Cl)cc2)o1 | -21
CC1CC(C)CN(c2cc(NCCCC(=O)O)c3c4c(onc24)-c2ccccc2C3=O)C1 (stereo unspecified) | -13
Cc1ccc(-n2c(=O)[nH]cc(C(=O)Nc3ccc4c(c3)OCCO4)c2=O)cc1 | -2
O=C1c2ccccc2C(=O)c2c(Br)cccc21 | -2
CCCCNC(=O)C1CCC(Cn2c(=S)[nH]c3ccsc3c2=O)CC1 (stereo unspecified) | 1
CN1C(=S)SC(N(O)C(=O)Nc2ccccc2)C1(C)C (stereo unspecified) | 43*
CCCOc1c(Br)cc(C2C3=C(CCCC3=O)N(CC)C3=C2C(=O)CCC3)cc1OCC | -10
COc1ccc(OC)c(-n2c(=S)[nH]c3cc(C(=O)NCc4cccnc4)ccc3c2=O)c1 | -3
OCCN1CCN(C2CCN(C3CC4CCC3C4)CC2)CC1 (stereo unspecified) | 5

Assay outcomes: PubChem, Emory University Molecular Libraries Screening Center
